One may read the inhibition as the relative decrease from the control value, in per cent.

Experiment [1] is described as follows: inhibitors of TNFa-induced NFkB p65 translocation, primary screen, imaging, HUVEC, MLSMR starter and 10KST1 sets (AID 438;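 active = inhibition above 20% together with a positive visual image hit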;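 also: compound added about 3h40 before a 20 min TNFalpha stimulation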;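 as to inhibition: signal is the nuclear over cytoplasmic p65 intensity ratio per well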). To be noted: HUVEC TNFa-induced p65 nuclear translocation; cell count: measured here: nuclei count (cytotoxicity indicator), at 2.08 µM; inhibition: at 2 µM, stronger effect = higher value, 0% TNFa-plus-vehicle, 100% no-TNFa wells.
Experiment [2] is described as follows: inhibitors of mutant huntingtin aggregation, primary screen, imaging, exon1htt(103Q)mCFP cells, high-content imaging (AID 483;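 active = visual image review flags a hit and inhibition of aggregation exceeds 20%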;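 also: compound exposure lasted 3 days before fixation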;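 as to nuclei count: percent of the per-plate median nuclei count of sample wells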). Conditions: exon1htt(103Q)mCFP cell line, aggregate imaging, at 2 µM; inhibition of aggregation: stronger effect = higher value; nuclei count: measured here: cell count, toxicity.
A short description of experiment [3]: inhibitors of E-selectin induction by TNFa, primary screen, imaging, HUVEC, immunofluorescence, MLSMR starter and 10KST1 sets (AID 487).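 As to inhibition: signal is fraction of cell area covered by stained E-selectin grains.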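 As to nuclei count: 100% = median nuclei count of all wells on the same plate.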 To be noted: HUVEC TNFalpha-induced E-selectin immunofluorescence imaging, at 2 µM; inhibition: stronger effect = higher value; nuclei count: measured here: cell number, toxicity.
In experiment [4] the target is Voltage-gated potassium channel subunit beta-2 (Rattus norvegicus) (UniProt P62483). Description: KvBeta enzyme negative modulators, primary screen, biochemical, NADPH fluorescence (AID 622;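 active = fluorescence slope higher than the sample average by over 3 SD, cut at about -0.22 in these data, passing the limit was not always enough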;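 also: slope of raw intensity against log time taken from 70 to 1610 s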). Conditions: recombinant KvBeta, 4-cyanobenzaldehyde reduction, at 10 µM, stronger effect = higher value.
For experiment [5] the target is unchanged. Description: KvBeta positive modulators, primary screen, biochemical, NADPH fluorescence (AID 623;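 active = NADPH fluorescence slope more negative than the mean of all samples by about 3 SD, 99.7% confidence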;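 also: fluorescence intensity change per second fitted from 20 to 320 s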). To be noted: Recombinant KvBeta, NADPH fluorescence decrease slope, 10 min; at 10 µM; stronger effect = lower value.
Experiment [6] has as its target Alpha-2C adrenergic receptor (Homo sapiens) (UniProt P18825). Description: modulators of alpha2C/GIRK thallium flux, primary screen, cell-based, HEK293 alpha2C/GIRK1/2 (AID 624;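 active = fluorescence slope after compound addition differing from the mean of all screened samples at 99.7% confidence, in either direction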;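 also: slope of fluorescence ratio to pre-addition baseline per second over 15 to 24 s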). Conditions: thallium flux BTC fluorescence, at 10 µM, actives lie on both sides.
A short description of experiment [7]: inhibitors of Sendai virus-induced IRF3 signaling, primary screen, TLR/RLR signaling modifier project, cell-based, Sendai virus stimulus, luciferase, 10K MLSCN set (AID 602276;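 active = inhibition at or above 50% at 10 µM; inactive = inhibition below 50%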;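 also: firefly luciferase from ISG56 promoter only with Renilla not read in this screen; 0% = Sendai virus plus DMSO and 100% = medium plus DMSO without virus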). To be noted: HEK293 RL24 IRF3 luciferase reporter, at 10 µM, stronger effect = higher value. (Reporter assays use an easily measured gene product as a stand-in for the process of interest.)
Experiment [8] is described as follows: inhibitors of poly I:C-induced TLR3 signaling, primary screen, cell-based, poly I:C stimulus, luciferase, 10K MLSCN set (AID 602277;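 active = inhibition of the reporter signal at or above 50%; inactive = inhibition below 50%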). Conditions: HEK293-TLR3 RL24 IRF3 luciferase reporter, at 10 µM, stronger effect = higher value.

Active and inactive are the calls of the source.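 The calls were made as follows, unless noted: active = visually confirmed hit in the image check and inhibition above 20%; inconclusive = visually confirmed hit but inhibition not above 20%; inactive = no visual hit in the image check.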

Alpha-2C adrenergic receptor (Homo sapiens), sequence (P18825 whole entry, looked up): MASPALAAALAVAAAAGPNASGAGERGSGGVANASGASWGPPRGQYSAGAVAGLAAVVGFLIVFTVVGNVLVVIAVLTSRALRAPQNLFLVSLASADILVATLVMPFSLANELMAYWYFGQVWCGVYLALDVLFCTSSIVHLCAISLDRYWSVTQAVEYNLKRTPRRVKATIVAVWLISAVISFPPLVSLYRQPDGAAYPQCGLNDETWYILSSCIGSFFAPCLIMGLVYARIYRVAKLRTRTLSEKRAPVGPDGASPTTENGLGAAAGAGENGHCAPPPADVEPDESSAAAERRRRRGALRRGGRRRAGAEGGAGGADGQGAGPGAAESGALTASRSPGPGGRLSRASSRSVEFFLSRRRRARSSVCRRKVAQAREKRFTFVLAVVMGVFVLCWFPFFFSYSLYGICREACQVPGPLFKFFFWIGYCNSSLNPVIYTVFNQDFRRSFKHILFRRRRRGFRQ
Voltage-gated potassium channel subunit beta-2 (Rattus norvegicus), sequence (P62483 whole entry, looked up): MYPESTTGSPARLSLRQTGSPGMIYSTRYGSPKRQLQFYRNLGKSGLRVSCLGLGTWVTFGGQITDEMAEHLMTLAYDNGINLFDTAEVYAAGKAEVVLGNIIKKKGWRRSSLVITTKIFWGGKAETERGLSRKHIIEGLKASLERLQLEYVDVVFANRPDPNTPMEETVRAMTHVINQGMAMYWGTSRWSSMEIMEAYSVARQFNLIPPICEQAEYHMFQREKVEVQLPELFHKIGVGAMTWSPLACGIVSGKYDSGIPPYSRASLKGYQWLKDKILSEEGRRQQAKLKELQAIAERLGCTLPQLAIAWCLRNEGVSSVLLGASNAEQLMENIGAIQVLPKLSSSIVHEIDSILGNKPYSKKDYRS

Regarding `CC(=O)Nc1ccccc1-c1nc2ccc(C(=O)N3CCN(c4ccccc4)CC3)cc2[nH]c1=O`, the cell count in experiment [1] turned out to be 617. The inhibition in experiment [1] is 14.7% (inactive); in experiment [3], -3.1% (inactive); in experiment [7], 5.92% (inactive); in experiment [8], -0.673% (inactive). In addition, the inhibition of aggregation in experiment [2] was -6.6% (inactive). The nuclei count in experiment [2] came to 96.8%; in experiment [3], 110%. In addition, the fluorescence slope in experiment [4] was -0.489 (inactive). The NADPH fluorescence slope in experiment [5] is -4.7e-05 (inactive). The slope in experiment [6] is 0.00656 (inactive).

Take `O=C(NCCSc1c[nH]c2ccccc12)c1ccco1`: the cell count in experiment [1] came out at 686. The inhibition in experiment [1] is -2.4% (inactive); in experiment [3], -15.8% (inactive); in experiment [7], 10.1% (inactive); in experiment [8], 32.9% (inactive). Also, the inhibition of aggregation in experiment [2] is -13.1% (inactive). Moreover, the nuclei count in experiment [2] is 108%; in experiment [3] it was 116%. The fluorescence slope in experiment [4] was -0.562 (inactive). The NADPH fluorescence slope in experiment [5] is -4e-05 (inactive). Also, the slope in experiment [6] is 0.00591 (inactive).

On to `O=C(NC1CCCCCC1)C1CCCN(S(=O)(=O)c2cccs2)C1` (centres undefined), for which the cell count in experiment [1] amounted to 714. For the same compound, the inhibition in experiment [1] was -6.2% (inactive); in experiment [3] it was -27.6% (inactive); in experiment [7] it was -10.9% (inactive); in experiment [8] it was 2.4% (inactive). Further, the inhibition of aggregation in experiment [2] was -1% (inactive). Also, the nuclei count in experiment [2] is 109%; in experiment [3], 108%. Moreover, the fluorescence slope in experiment [4] was -0.428 (inactive). In experiment [5], the NADPH fluorescence slope is -6.4e-05 (inactive). Besides, the slope in experiment [6] was 0.00338 (inactive).

For the compound `O=C(CCCn1c(=S)[nH]c2cc3c(cc2c1=O)OCO3)N1CCN(c2ccccc2F)CC1`, the cell count in experiment [1] was 402. The inhibition in experiment [1] was -9.1% (inactive); in experiment [3] it was 0.1% (inactive); in experiment [7], 8.7% (inactive); in experiment [8] it was -6.98% (inactive). Moreover, the inhibition of aggregation in experiment [2] was -7.6% (inactive). For the same compound, the nuclei count was 99.5% in experiment [2] and 112% in experiment [3]. Moreover, in experiment [4], the fluorescence slope is -0.501 (inactive). Also, in experiment [5], the NADPH fluorescence slope is -4.7e-05 (inactive). For the same compound, the slope in experiment [6] was 0.00637 (inactive).

For `Cc1cc2ncc(-c3ccc(Cl)cc3)c(N)n2n1`, the cell count in experiment [1] was found to be 930. In addition, the inhibition in experiment [1] was -1.7% (inactive); in experiment [3] it was -36.3% (inactive); in experiment [7], -34% (inactive); in experiment [8] it was -158% (inactive). Also, the inhibition of aggregation in experiment [2] was -6% (inactive). The nuclei count in experiment [2] turned out to be 129%; in experiment [3], 125%. Besides, in experiment [4], the fluorescence slope is -0.583 (inactive). Further, the NADPH fluorescence slope in experiment [5] is 2.1e-05 (inactive). The slope in experiment [6] is 0.00574 (inactive).

Consider `c1ccc(-c2nc3nonc3c3nc4ccccc4n23)cc1`, for which the cell count in experiment [1] was found to be 333. The inhibition in experiment [1] was -12.4% (inactive); in experiment [3] it was -40.9% (inactive); in experiment [7], 9.01% (inactive); in experiment [8], -7.48% (inactive). In experiment [2], the inhibition of aggregation is 1.1% (inactive). In addition, the nuclei count in experiment [2] is 95.8%; in experiment [3], 94.2%. Also, in experiment [4], the fluorescence slope is -0.244 (inactive). Moreover, the NADPH fluorescence slope in experiment [5] is -2.9e-05 (inactive). For the same compound, the slope in experiment [6] was 0.00529 (inactive).

Regarding `Cc1cccc(N2CCN(Cc3c(C)n(C)n(-c4ccccc4)c3=O)CC2)c1C`, the cell count in experiment [1] is 451. Besides, the inhibition in experiment [1] is 0.5% (inactive); in experiment [3], -29.6% (inactive); in experiment [7], 13.4% (inactive); in experiment [8], 18.5% (inactive). For the same compound, the inhibition of aggregation in experiment [2] was 9.8% (inactive). The nuclei count in experiment [2] was found to be 92.6%; in experiment [3], 124%. In addition, the fluorescence slope in experiment [4] was -0.465 (inactive). Besides, the NADPH fluorescence slope in experiment [5] is 5.9e-05 (inactive). For the same compound, the slope in experiment [6] was 0.00748 (inactive).

`CN(C)Cc1cn(CCC(=O)O)c2ccccc12`: the cell count in experiment [1] was determined as 331. Further, the inhibition in experiment [1] was 5.3% (inactive); in experiment [3], 9.1% (inactive); in experiment [7] it was -16.1% (inactive); in experiment [8], 19.4% (inactive). Moreover, the inhibition of aggregation in experiment [2] is -18.2% (inactive). The nuclei count came out at 90.8% in experiment [2] and 103% in experiment [3]. The fluorescence slope in experiment [4] was -0.481 (inactive). Further, the NADPH fluorescence slope in experiment [5] is 4.3e-05 (inactive). In addition, the slope in experiment [6] is 0.00704 (inactive).

Turning to `Cc1ccc(S(=O)(=O)CC(=O)N2CCCCCC2)cc1`, the cell count in experiment [1] was determined as 615. The inhibition in experiment [1] is 9.2% (inactive); in experiment [3], -33% (inactive); in experiment [7], -16.3% (inactive); in experiment [8], -15.4% (inactive). In addition, in experiment [2], the inhibition of aggregation is 17% (inactive). For the same compound, the nuclei count in experiment [2] came to 103%; in experiment [3] it was 112%. The fluorescence slope in experiment [4] is -0.504 (inactive). In addition, the NADPH fluorescence slope in experiment [5] is -5.2e-05 (inactive). For the same compound, the slope in experiment [6] was 0.0061 (inactive).

In the case of `COc1ccc(CCN2C(=O)CCC2(C)C(=O)NCc2cccnc2)cc1OC` (centres undefined), the cell count in experiment [1] came out at 436. Moreover, the inhibition in experiment [1] was -6% (inactive); in experiment [3], -83.9% (inactive); in experiment [7], 8.53% (inactive); in experiment [8], 7.83% (inactive). For the same compound, in experiment [2], the inhibition of aggregation is 5.2% (inactive). In addition, the nuclei count in experiment [2] turned out to be 103%; in experiment [3], 97.9%. The fluorescence slope in experiment [4] is -0.602 (inactive). Moreover, in experiment [5], the NADPH fluorescence slope is 2.6e-06 (inactive). In addition, in experiment [6], the slope was 0.0059 (inactive).

`CC(=O)Nc1ccc(S(=O)(=O)N2CCN(C(=O)CCC3CCCC3)CC2)cc1`: the cell count in experiment [1] came out at 312. Also, the inhibition is -0.8% (inactive) in experiment [1], -42.2% (inactive) in experiment [3], 24.2% (inactive) in experiment [7] and 10.7% (inactive) in experiment [8]. For the same compound, the inhibition of aggregation in experiment [2] is -12.8% (inactive). For the same compound, the results for the nuclei count in experiment [2] and in experiment [3] were 96.2% and 129%, respectively. In addition, in experiment [4], the fluorescence slope is -0.581 (inactive). The NADPH fluorescence slope in experiment [5] is 5.8e-05 (inactive). The slope in experiment [6] is 0.00522 (inactive).

As to `CCOc1cc2[nH]c(=S)n(CC3CCCO3)c(=O)c2cc1OCC` (centres undefined), the cell count in experiment [1] was determined as 317. Besides, the inhibition in experiment [1] is -0.5% (inactive); in experiment [3], -51.1% (inactive); in experiment [7], -8.82% (inactive); in experiment [8], 15.8% (inactive). In experiment [2], the inhibition of aggregation is 1% (inactive). Also, the nuclei count in experiment [2] is 104%; in experiment [3], 115%. Also, in experiment [4], the fluorescence slope is -0.491 (inactive). Also, the NADPH fluorescence slope in experiment [5] was 4e-05 (inactive). Moreover, the slope in experiment [6] is 0.00618 (inactive).

`CCOC(=O)N1CCN(c2nc(-c3ccc(Cl)cc3)cs2)CC1`: the cell count in experiment [1] stood at 256. Also, the inhibition in experiment [1] was 7.4% (inactive); in experiment [3] it was -94.3% (inactive); in experiment [7], -3.5% (inactive); in experiment [8], -38.7% (inactive). The inhibition of aggregation in experiment [2] is 7.8% (inactive). Besides, the nuclei count came out at 80.8% in experiment [2] and 113% in experiment [3]. Moreover, the fluorescence slope in experiment [4] is -0.35 (inactive). For the same compound, the NADPH fluorescence slope in experiment [5] was -3.8e-05 (inactive). The slope in experiment [6] is 0.00625 (inactive).

In the case of `O=C1c2ccccc2-c2ccc(C(=O)N3CCOCC3)cc21`, the cell count in experiment [1] came out at 623. The inhibition in experiment [1] is -4.1% (inactive); in experiment [3], -103% (inactive); in experiment [7], 5.8% (inactive); in experiment [8], -1.97% (inactive). In addition, the inhibition of aggregation in experiment [2] was -6.2% (inactive). For the same compound, the figures for the nuclei count in experiment [2] and in experiment [3] were 81.1% and 101%, respectively. Also, the fluorescence slope in experiment [4] was -0.235 (inactive). Besides, the NADPH fluorescence slope in experiment [5] is -1.8e-05 (inactive). In addition, the slope in experiment [6] is 0.00393 (inactive).

Source of the values: PubChem BioAssay.
